The text below walks through data of the supplement of paper PMC12067926.

For the experiment, the system named is Bacillus 1 (Bacillus foraminis). The experiment can be described thus: relative growth (AUC of 72 h growth curve relative to DMSO control, dAUC) (ratio); higher = more growth (less inhibition), active = hit call of the paper. As to conditions: 20 µM;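 active = growth AUC significantly below the DMSO wells by Dunnett test; inactive = the rest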. How it is done: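 Environmental bacterial isolates (Iceland stream sediment and Silwood Park soil) and whole stream-sediment communities were grown in LB from a 1:100 dilution with each pesticide at 20 µM (1% DMSO). A600 was read hourly for 72 h and the area under a spline-fitted growth curve (AUC) was computed. dAUC is the mean AUC of 3 biological replicates divided by the mean AUC of the DMSO controls. Significance was tested by Dunnett's test against the DMSO control.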
On to `CC(C)N1C(=O)c2ccccc2NS1(=O)=O`, for which the relative growth was 1.01 (inactive).

On to `COCC(C)N(C(=O)CCl)c1c(C)csc1C` (stereo not given), for which the relative growth is 0.948 (inactive).

As for `CCOc1cc(Oc2ccc(C(F)(F)F)cc2Cl)ccc1[N+](=O)[O-]`, the relative growth was 0.956 (inactive).

In the case of `Oc1ccccc1-c1ccccc1`, the relative growth is 0.868 (inactive).

As to `COP(=O)(OC)OC=C(Cl)Cl`, the relative growth was 0.941 (inactive).

Consider `O=[N+]([O-])/N=C1\NCCN1Cc1ccc(Cl)nc1`, for which the relative growth was 1.06 (inactive).

`CNC(=O)CSP(=S)(OC)OC`: the relative growth is 0.911 (inactive).

Turning to `CCCCN(CCCC)SN(C)C(=O)Oc1cccc2c1OC(C)(C)C2`, the relative growth is 1.03 (inactive).

As for `C#CCOc1ccc(CCNC(=O)C(OCC#C)c2ccc(Cl)cc2)cc1OC` (stereo not given), the relative growth is 1.06 (inactive).

With `CC(C)(C)C(O)(CCc1ccc(Cl)cc1)Cn1cncn1` (stereo not given), the relative growth was 0.924 (inactive).

Take `Cc1cccc2sc3nncn3c12`: the relative growth is 1.03 (inactive).

As to `CC1(C)C(C(=O)OC(C#N)c2cccc(Oc3ccccc3)c2)C1(C)C` (stereo not given), the relative growth was 0.917 (inactive).

For `CC(C)OC(=O)C(C(=O)OC(C)C)=C1SCCS1`, the relative growth is 1.05 (inactive).

On to `CC(C)NC(=O)N1CC(=O)N(c2cc(Cl)cc(Cl)c2)C1=O`, for which the relative growth is 0.928 (inactive).

As to `CCOP(=S)(OCC)Oc1cc(C)nc(C(C)C)n1`, the relative growth is 0.963 (inactive).

Turning to `CCCSP(=O)(OCC)Oc1ccc(Br)cc1Cl` (stereo not given), the relative growth was 1.07 (inactive).

For the compound `CC(C)N(C(=O)COc1nnc(C(F)(F)F)s1)c1ccc(F)cc1`, the relative growth was 0.999 (inactive).

Regarding `CCC(=O)Nc1ccc(Cl)c(Cl)c1`, the relative growth is 0.957 (inactive).

Regarding `CNC(=O)c1cc(Cl)cc(C)c1NC(=O)c1cc(Br)nn1-c1ncccc1Cl`, the relative growth is 1.01 (inactive).

With `Clc1ccc(C(c2ccc(Cl)cc2)C(Cl)(Cl)Cl)cc1`, the relative growth was 1.06 (inactive).

For the compound `OC(Cc1ccccc1Cl)(Cn1nc[nH]c1=S)C1(Cl)CC1` (stereo not given), the relative growth is 0.988 (inactive).

Regarding `CN1COCN(Cc2cnc(Cl)s2)/C1=N\[N+](=O)[O-]`, the relative growth is 1.02 (inactive).

In the case of `COc1ccc(-c2ccccc2)cc1NNC(=O)OC(C)C`, the relative growth was 1.03 (inactive).

For `CCc1cc(C)cc(CC)c1-c1c(OC(=O)C(C)(C)C)n2n(c1=O)CCOCC2`, the relative growth is 0.912 (inactive).

As to `CS(=O)(=O)NC(=O)c1cc(Oc2ccc(C(F)(F)F)cc2Cl)ccc1[N+](=O)[O-]`, the relative growth is 1.04 (inactive).

With `CS(=O)(=O)c1cc(C(F)(F)F)ccc1C(=O)c1cnoc1C1CC1`, the relative growth is 1.02 (inactive).

With `CN/C(=N\[N+](=O)[O-])NCc1cnc(Cl)s1`, the relative growth is 1.03 (inactive).

Regarding `CCOCN(C(=O)CCl)c1c(C)cccc1CC`, the relative growth was 1 (inactive).

`COc1cccc(C(=O)NN(C(=O)c2cc(C)cc(C)c2)C(C)(C)C)c1C`: the relative growth is 0.966 (inactive).

In the case of `COCc1cnc(C2=NC(C)(C(C)C)C(=O)N2)c(C(=O)O)c1` (stereo not given), the relative growth was 0.985 (inactive).

In the case of `COCC(=O)N(c1c(C)cccc1C)[C@H](C)C(=O)OC`, the relative growth was 1.06 (inactive).

For `O=C(O)CNCP(=O)(O)O`, the relative growth is 1.04 (inactive).

As to `O=C(NC(=O)c1c(F)cccc1F)Nc1ccc(OC(F)(F)C(F)OC(F)(F)F)c(Cl)c1` (stereo not given), the relative growth is 0.942 (inactive).

As for `CON(C)C(=O)Nc1ccc(Cl)c(Cl)c1`, the relative growth is 1.04 (inactive).

On to `CSc1nnc(C(C)(C)C)c(=O)n1N`, for which the relative growth is 0.94 (inactive).

As for `CC[C@H]1CCC[C@H](O[C@H]2CC[C@H](N(C)C)[C@@H](C)O2)[C@@H](C)C(=O)C2=C[C@@H]3[C@@H](C=C(C)[C@@H]4C[C@@H](O[C@@H]5O[C@@H](C)[C@H](OC)[C@@H](OC)[C@H]5OC)C[C@@H]34)[C@@H]2CC(=O)O1.CC[C@H]1CCC[C@H](O[C@H]2CC[C@H](N(C)C)[C@@H](C)O2)[C@@H](C)C(=O)C2=C[C@H]3[C@@H]4C[C@H](O[C@@H]5O[C@@H](C)[C@H](OC)[C@@H](OC)[C@H]5OC)C[C@H]4C=C[C@H]3C2CC(=O)O1`, the relative growth is 1.04 (inactive).

As to `CCC(C)(C)C(=O)OC1=C(c2ccc(Cl)cc2Cl)C(=O)OC12CCCCC2`, the relative growth is 0.975 (inactive).

Take `O=C(NC(=O)c1c(F)cccc1F)Nc1ccc(Cl)cc1`: the relative growth is 1.05 (inactive).

`CNC(=O)Oc1cccc(/N=C/N(C)C)c1`: the relative growth was 0.983 (inactive).

Regarding `CC(Oc1ccc(Oc2nc3ccc(Cl)cc3o2)cc1)C(=O)O` (stereo not given), the relative growth was 1.02 (inactive).
